Test results published in PubChem BioAssay AID588675 (Johns Hopkins Ion Channel Center, 2011).
Screen size: about 310,000 compounds; about 1,900 (0.61%) were called active.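 The calls were made as follows: active = plate-corrected calcium response at least 3 library SD above typical, normal starting fluorescence, not activating the receptor alone; inactive = the rest.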 This excerpt belongs to a sample that is enriched for actives.

Target: Mas-related G-protein coupled receptor member X1 (Homo sapiens) (UniProt Q96LB2)
Assay: allosteric enhancers of human MrgX1 signaling – HEK293 cells, Fluo-4 calcium flux, primary screen (AID 588675);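 also: compound read alongside a low EC10 to EC30 dose of BAM8-22 agonist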;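 as to B-score: peak minus trough fluorescence over baseline measured at the second addition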
Details: MrgX1-HEK293, Fluo-4 calcium flux, FDSS, at 10 µM; hits give high values

Sequence of Mas-related G-protein coupled receptor member X1 (Homo sapiens) (Q96LB2 whole entry, looked up): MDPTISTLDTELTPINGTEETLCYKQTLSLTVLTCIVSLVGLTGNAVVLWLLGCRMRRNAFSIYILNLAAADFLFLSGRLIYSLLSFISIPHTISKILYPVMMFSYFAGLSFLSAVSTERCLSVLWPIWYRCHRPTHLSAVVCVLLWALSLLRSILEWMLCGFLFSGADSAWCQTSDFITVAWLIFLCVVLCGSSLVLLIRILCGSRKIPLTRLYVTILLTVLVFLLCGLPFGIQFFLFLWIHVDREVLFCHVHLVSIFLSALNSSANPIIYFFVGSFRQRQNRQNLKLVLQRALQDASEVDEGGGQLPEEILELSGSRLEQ

Row | SMILES | B-score
1 | COc1ccc(Cc2nc(-c3ccccn3)no2)cc1OC | 8.9 (active)
2 | COc1ccc(OC)c(-c2c(=O)n(OCc3ccccc3Br)c3ccccc3[n+]2[O-])c1 | inactive
3 | O=C(NCc1ccccc1Cl)c1ccc2c(=O)n(CC3CCCO3)c(=S)[nH]c2c1 (stereo not given) | inactive
4 | CNCC(O)c1ccc(O)c(O)c1 (stereo not given) | inactive
5 | NC(=O)c1ccc(Nc2ccc3nonc3c2[N+](=O)[O-])cc1 | inactive
6 | Cc1ccc(C(=O)Nc2nnc(-c3ccncc3)s2)o1 | inactive
7 | COc1cc(OC)c(-n2c(C)cc(C=O)c2C)cc1Cl | 9.68 (active)
8 | Cc1cccc(NC(=O)C(C)SCc2ccccc2)c1 (stereo not given) | inactive
9 | O=C1c2ccccc2C2=Nc3ccccc3SC(c3ccccc3F)C12 (stereo not given) | 13.4 (active)
10 | O=C(COC(=O)c1ccc(NS(=O)(=O)c2cccs2)cc1O)Nc1ccc(F)cc1 | 9.09 (active)
11 | Cc1cccc(NC(=O)CCN2CC(C)CC(C)C2)c1 (stereo not given) | inactive
12 | COc1ccc(CCNC(=S)NC(=O)/C=C/c2ccc(C)cc2)cc1OC | inactive
13 | Cc1ccc2c(C)c(C(=O)N(C)CCC3CCCCO3)oc2c1C (stereo not given) | 11.2 (active)
14 | CC(C)c1ccc(Nc2nnc(SCC(=O)c3nnc(-c4ccccc4)o3)s2)cc1 | inactive
15 | CN(C)S(=O)(=O)Oc1ccccc1C(=O)Nc1ccccc1Cl | inactive
16 | Cc1cccc(C(=O)OCC(=O)Nc2ccc(F)cc2)c1 | inactive
17 | CCC(C)NC(=O)c1ccc(N2CCC3(CC2)OCCO3)c([N+](=O)[O-])c1 (stereo not given) | inactive
18 | C/C(=N\Nc1nc2ccccc2[nH]1)c1cccs1 | inactive
19 | Cc1c(C(=O)N2CCCc3ccccc32)sc2nc(-c3ccccc3)cn12 | 10.8 (active)
20 | COC(=O)c1c(NC(=O)CSc2nncs2)sc2c1CCCCC2 | inactive
21 | O=C(Nc1ccccc1N1CCOCC1)c1csc2c1CCCC2 | 12 (active)
22 | COC(=O)Cn1c(=NC(=O)c2cc(OC)c(OC)c(OC)c2)sc2cc(OC)ccc21 | inactive
23 | CC[N+](C)(CC)CCC[n+]1c(-c2ccccc2)c2cc(N)ccc2c2ccc(N)cc21 | inactive
24 | COc1ccc(C2(C)NC(=O)N(CC(=O)c3ccc4c(c3)OCO4)C2=O)cc1 (stereo not given) | inactive
25 | CCC(C)c1ccc(O)c(/C=N/O)c1 (stereo not given) | 6.88 (active)
26 | COc1cc(/C=C(\C#N)c2nc3c(s2)CC(C)CC3)ccc1O (stereo not given) | 15.1 (active)
27 | COc1ccc(Cl)cc1NC(=O)CCS(=O)(=O)c1ccc(Br)cc1 | inactive

Row | SMILES | B-score
28 | Cc1cc(N2C(=O)c3ccc(C(=O)NCc4ccccc4)cc3C2=O)no1 | inactive
29 | CC1(C(=O)N/N=C/c2cc3c(cc2Br)OCO3)CC1(Br)Br (stereo not given) | 8.54 (active)
30 | CCOc1ccc2[nH]c(=O)c(CN(CCCO)S(=O)(=O)c3ccc(F)cc3)cc2c1 | inactive
31 | Cc1ccnc(NC(=O)C(C)N2C(=O)c3ccccc3C2=O)c1 (stereo not given) | 7.9 (active)
32 | O=C(NCC(=O)N1CCC2(CC1)NCCc1[nH]cnc12)c1ccc(Br)cc1 | inactive
33 | NC(=O)c1c(Nc2nc3c(F)cccc3s2)sc2c1CCCC2 | 8.33 (active)
34 | CSc1ccc(CN2C(=O)NC3(CCCCCC3)C2=O)cc1 | inactive
35 | CC1=C(C(N)=O)C(c2ccc(Br)cc2)n2ncnc2N1 (stereo not given) | inactive
36 | CCOC(=O)c1ccc(-c2ccc(C(=O)Nc3cccnc3)o2)cc1 | inactive
37 | C#CCOCCOCCOCCNc1nc(N2CCN(C(=O)CCCCCCCCCCNC(=O)[C@H](CCCCN)n3cc(C)nn3)CC2)nc(N2CCN(C(=O)CCCCCCCCCCNC(=O)[C@H](CO)n3cc(CCCSC)nn3)CC2)n1 | inactive
38 | O=C1c2ccccc2C(=O)C1c1ccccc1F | inactive
39 | O=C(Nc1ccc(F)cc1)c1cc2c(s1)CCCC2 | inactive
40 | COc1ccc([N+](=O)[O-])cc1-c1nc2ccccc2nc1-c1ccccc1 | inactive
41 | Cc1ccccc1-n1nc(SCC(=O)O)sc1=S | inactive
42 | Cc1cc2ncn(CCCCOc3ccccc3)c2cc1C | 10.8 (active)
43 | COc1ccc(CCNS(=O)(=O)c2cccc3cccnc23)cc1OC | inactive
44 | Brc1ccc(C2=CC(c3ccco3)n3ncnc3N2)cc1 (stereo not given) | inactive
45 | Cc1cc(C)c(NC(=O)CN2C(=O)NC(Cc3ccccc3)C2=O)c(C)c1 (stereo not given) | inactive
46 | N#C/C=C(/c1ccc(F)cc1)N1CCOCC1 | inactive
47 | CN(C)CCCCCN(C)Cc1cc2ccccc2o1 | inactive
48 | CC1(C)CC(=O)C2=C(C1)N=C1SCCC(=O)N1C2c1ccc(C(F)(F)F)cc1 (stereo not given) | inactive
49 | Cc1ccsc1C1C(C#N)=C(N)OC2=C1C(=O)CC(C)C2 (stereo not given) | inactive
50 | Cn1c(=O)[nH]c(=O)c2c1nc(CN1CCN(c3ccccc3F)CC1)n2CCc1ccccc1 | inactive
51 | Cc1ccc2nc(Nc3ccccc3O)nc(-c3ccccc3)c2c1 | inactive
52 | CCOc1ccc2nc(N(CCCN(C)C)C(=O)c3ccc(C(=O)c4ccccc4)cc3)sc2c1 | inactive
53 | CC(=O)NS(=O)(=O)c1ccc(N/C(N)=N/c2nc(C)cc(C)n2)cc1 | inactive
54 | Cn1nc(C(F)(F)F)c(-c2ccc(F)cc2)c1NC(=O)CSCC(=O)O | inactive

Row | SMILES | B-score
55 | O=C(O)CCn1cc(/C=C/C(=O)c2ccc(Cl)cc2)c(-c2cccc(Br)c2)n1 | inactive
56 | CN(C)CCCO/N=C(\c1ccccc1)c1ccncc1 | inactive
57 | COc1ccc(N(CC(=O)N/N=C/c2cccc3c2OCCO3)S(=O)(=O)c2ccc(NC(C)=O)cc2)cc1 | inactive
58 | CCCCn1c(N)c(N(CCC(C)C)C(=O)CC2OC(=O)c3ccccc32)c(=O)[nH]c1=O (stereo not given) | inactive
59 | Cc1ccc(NC(=O)c2cc3ccccc3o2)cc1 | inactive
60 | CCC(=O)NC(=Nc1nc2ccccc2s1)NC(=O)CC | inactive
61 | O=C(Nc1ccccc1N1CCCCC1)c1ccc2nccnc2c1 | 7.2 (active)
62 | Cc1ccc(C2C3=C(Nc4[nH]n(-c5ccccc5)c(=O)c42)c2ccccc2C3=O)cc1 (stereo not given) | inactive
63 | CCOc1ncccc1C(=O)NNC(=O)c1cccc(S(=O)(=O)Nc2ccccc2OC)c1 | 7.54 (active)
64 | CS(=O)(=O)Nc1ccc(C(=O)N2CCCC2)cc1 | inactive
65 | Cc1ccc(-n2[nH]c(C)c(/C=N/N3C(=O)c4cccc5cccc(c45)C3=O)c2=O)cc1 | inactive
66 | COC(=O)Cc1[nH]n(-c2nc3ccccc3s2)c(=O)c1C(C)=Nc1ccc(OC)cc1 | inactive
67 | COc1cc2c(cc1OC)C(c1ccccc1Br)NC(=O)C2 (stereo not given) | inactive
68 | CC(C)C(=O)NCC(c1cccs1)S(=O)(=O)c1ccc(F)cc1 (stereo not given) | inactive
69 | COC(=O)c1ccc(CN2CCN(CCCc3ccccc3)C(CCO)C2)cc1 (stereo not given) | inactive
70 | CCOC(=O)C1=C(C)N=C2c3ccccc3C(=O)C2C1c1ccc(Br)cc1 (stereo not given) | inactive
71 | C#CCOCCOCCOCCNc1nc(N2CCN(C(=O)[C@H](CCCCN)n3cc(CCC(=O)O)nn3)CC2)nc(N2CCN(C(=O)[C@H](CCCCN)n3cc(CC(C)O)nn3)CC2)n1 (stereo not given in full) | inactive
72 | CC1(C)C=Cc2c(ccc3c2OC[C@@H](c2ccc(O)cc2O)C3)O1 | inactive
73 | COc1cccc(NC(=O)NCCN2CCCCC2)c1 | inactive
74 | O=C(NCCCc1ccccc1)C1CCC(CNc2c(N3CCCCC3)c(=O)c2=O)CC1 (stereo not given) | inactive
75 | Cc1cc2c(cc1C)[n+](C)cn2CC(O)COCC1CC=CCC1 (stereo not given) | inactive
76 | Cc1cc(C)c(S(=O)(=O)N2CCOCC2)cc1C | inactive
77 | OCCn1c(-c2ccccc2)csc1=Nc1ccccc1 | 14.7 (active)
78 | C=C1c2c(Cl)ccc(O)c2C(O)=C2C(=O)[C@]3(O)C(O)=C(C(N)=O)C(=O)[C@@H](N(C)C)[C@@H]3[C@@H](O)C12 (stereo not given in full) | inactive
79 | CN1/C(=C\C(=O)c2oc3ccccc3c2N)C(C)(C)c2ccccc21 | inactive
80 | Cc1nc2ccccc2n1CC(O)c1ccccc1 (stereo not given) | inactive
81 | COc1ccc(C(=O)/C=C/c2ccc(-c3ccccc3)cc2)cc1CSCC(=O)O | inactive

Row | SMILES | B-score
82 | COCCNC(=O)c1ccc2nc(Cc3ccc(OC)c(OC)c3)oc2c1 | inactive
83 | C/C(=N\NC(=O)c1ccoc1C)c1ccccc1O | inactive
84 | O=C(Nc1sc2c(c1C(=O)O)CCC2)c1ccccc1F | inactive
85 | Cn1c(/C(C#N)=C2/CCCCCN2)nc2ccccc21 | 8.34 (active)
86 | CC(/C=C/c1ccccc1)=N\NC(=O)C1CC1(C)c1ccccc1 (stereo not given) | inactive
87 | Cc1cccc(N2CCN(C(=O)COCc3cc(-c4ccc5c(c4)OCO5)on3)CC2)c1C | inactive
88 | COc1ccc(OC)c(/C(C)=N\NC(=O)c2cc3cc(Cl)ccc3n2C)c1 | 6.86 (active)
89 | CC(=O)Nc1cccc(C(=O)OCN2C(=O)c3ccccc3C2=O)c1 | inactive
90 | O=C1CCCCN1CCCC(=O)N1CCCC(Nc2ccc(F)cc2)C1 (stereo not given) | inactive
91 | COc1ccc(C(=O)NCc2nnc(SCC(=O)Nc3cccc(OC)c3)o2)cc1 | inactive
92 | COc1ccc(C(=O)OCC(=O)NCC2CCCCC2)cc1S(=O)(=O)N1CCCc2ccccc21 | inactive
93 | COc1ccc(Cc2nnc(SCC(=O)Nc3ccc(C)c(C)c3)o2)cc1OC | inactive
94 | Cc1ccc(C(=O)Oc2ccc(C(=S)N3CCOCC3)cc2)cc1 | inactive
95 | CN1C(=O)CC(c2ccccc2)C1=O (stereo not given) | inactive
96 | CCCCCCSc1ccc([C@@H]2[C@@H]3C(=O)N(CC)C(=O)[C@@H]3[C@]3(C(=O)OC)CCCCN23)cc1OC | inactive
97 | Cc1cccc(Cn2cnc3c(N)c(C)c(C)cc32)c1 | 9.78 (active)
98 | CCN(CC)C(=O)CC1(c2ccccc2OC)CCOC(C(C)C)C1 (stereo not given) | inactive
99 | CCOC(=O)c1cn(Cc2cccc(C)c2)nn1 | inactive
100 | CC1CN(S(=O)(=O)c2cccc(C(F)(F)F)c2)CN1C(=O)N1CCOCC1 (stereo not given) | inactive
101 | CC(C)N1C(=S)SC(C)(C)C1n1oc(=O)n(-c2ccc(Cl)c(Cl)c2)c1=O (stereo not given) | inactive
102 | CN1CC(c2ccccc2)C2(COc3ccccc3C2=O)C12C(=O)Nc1ccccc12 (stereo not given) | inactive
103 | CCc1cc2c(=O)c(-c3nc4ccccc4n3C)c(CCCC(=O)O)oc2cc1OC(=O)C(C)(C)C | inactive
104 | Clc1ncn(CCOc2ccccc2)c1Cl | inactive
105 | Cc1[nH]n(-c2ccc(Cl)cc2)c(=O)c1/C=N/n1c(C)nc2ccccc2c1=O | 11.4 (active)
